High-throughput results (PubChem BioAssay)
This is a sample that favours compounds with a hit; in the whole collection about 0.56% have one here.
USP1-UAF1 inh: inhibitors of human USP1/UAF1 deubiquitinase; O94782; recombinant USP1/UAF1, Ub-Rhodamine cleavage fluorescence; Potency, µM (highest dose often 57.1 µM), inactives show at the top dose activity change, negative = inhibition, most hits filed as inhibitors; 0.23% of 390,000 active; also: potency is read from the fitted curve at half-maximal effect; % is scaled to controls: 0 for no effect and ±100 for the full control effect; nearly all actives have a fitted effect of over 60% in size
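In this screen, compounds sit with the deubiquitinase complex (1nM) for 15 min at room temperature before Ub-Rho is added at 150nM final. Fluorescence rise is then followed for 6 reads every 60 seconds.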
EPAC1 antag: EPAC1 (human) antagonism | O95398 | EPAC1 GEF assay, Rap1b-BODIPY-GDP exchange fluorescence | Potency, µM (doses to about 115 µM), without a hit: at the highest dose activity change, negative = inhibition, actives largely listed as inhibitors | 0.14% of 360,000 active;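 also: potency is read from the fitted curve at half-maximal effect; plate controls were vehicle for no effect and positive control for full effect; nearly all actives have a fitted effect of over 50% in size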
LDHA block: inhibitors of human lactate dehydrogenase A; P00338; purified LDHA, NADH/diaphorase-resazurin fluorescence; active compounds read low; activity change, % (values are at about 110 or 230 µM); 0.15% of 480,000 active; AID 1347041; in the data active = activity change below about -30%; inconclusive = mostly about -25% to -30%;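 also: plate controls were DMSO wells for no effect and wells without enzyme for full effect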
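Human LDH5 (2 nM) was incubated with 0.06 mM NADH and 0.2 mM pyruvate for 5 min at room temperature in Tris pH 7.4. Remaining NADH was coupled through diaphorase/resazurin, and resorufin fluorescence was read at 0 and 20 min.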
EPAC1 agonist: agonists of human EPAC1; 0.073% of 360,000 active; Potency, µM (top dose mostly 154 µM), for the others: at the top dose activation, actives largely listed as activators; EPAC1 agonist qHTS, biochemical assay; response scale: 100% = response to 6.5 mM cAMP; also: potency is read from the fitted curve at half-maximal effect; nearly all actives have a fitted effect of over 60% in size
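Nucleotide exchange assay: 100 nM EPAC1 with 250 nM Rap1B loaded with BODIPY-GDP and 50 uM GDP, room temperature. Fluorescence (480/540 nm) read every 5 min for 30 min; signal change normalized to 6.5 mM cAMP as full agonist.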
EPAC2 antagonist: EPAC2 (human) antagonism; AID 720708; Potency, µM (top dose mostly 114 µM), without a hit: at the highest dose activity, negative = inhibition, hits mostly inhibitors; EPAC2 GEF exchange of Rap1B-BODIPY-GDP, fluorescence; Q8WZA2; 0.18% of 360,000 active; also: potency is read from the fitted curve at half-maximal effect; % is scaled to controls: 0 for no effect and ±100 for the full control effect; nearly all actives have a fitted effect of over 45% in size
Target sequence (Q8WZA2 whole entry, looked up): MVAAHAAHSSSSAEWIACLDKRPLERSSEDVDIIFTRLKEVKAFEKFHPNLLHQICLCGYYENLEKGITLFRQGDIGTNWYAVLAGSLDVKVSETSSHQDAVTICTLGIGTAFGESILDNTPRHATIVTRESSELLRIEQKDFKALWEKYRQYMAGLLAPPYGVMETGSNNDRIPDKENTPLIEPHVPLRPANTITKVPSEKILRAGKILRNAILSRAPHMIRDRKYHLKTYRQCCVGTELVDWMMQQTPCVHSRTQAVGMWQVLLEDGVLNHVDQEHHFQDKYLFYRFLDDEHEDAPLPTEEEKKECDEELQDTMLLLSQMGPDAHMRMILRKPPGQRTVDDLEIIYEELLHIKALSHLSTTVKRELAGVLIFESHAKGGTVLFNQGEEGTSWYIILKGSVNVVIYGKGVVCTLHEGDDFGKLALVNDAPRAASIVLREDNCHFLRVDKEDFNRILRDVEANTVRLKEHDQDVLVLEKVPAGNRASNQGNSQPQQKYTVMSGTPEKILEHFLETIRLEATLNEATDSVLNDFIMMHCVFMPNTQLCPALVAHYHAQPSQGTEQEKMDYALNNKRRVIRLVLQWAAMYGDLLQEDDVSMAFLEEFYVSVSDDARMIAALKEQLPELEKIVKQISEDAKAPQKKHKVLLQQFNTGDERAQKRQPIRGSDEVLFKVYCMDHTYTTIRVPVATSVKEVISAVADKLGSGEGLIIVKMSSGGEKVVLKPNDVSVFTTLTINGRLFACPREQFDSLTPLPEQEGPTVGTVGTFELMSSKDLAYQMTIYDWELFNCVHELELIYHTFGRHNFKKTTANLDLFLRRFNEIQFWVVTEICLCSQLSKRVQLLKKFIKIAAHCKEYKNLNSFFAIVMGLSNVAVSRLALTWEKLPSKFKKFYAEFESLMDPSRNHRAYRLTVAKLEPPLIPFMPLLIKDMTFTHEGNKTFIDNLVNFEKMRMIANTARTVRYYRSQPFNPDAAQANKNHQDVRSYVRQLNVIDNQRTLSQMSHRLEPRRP
EPAC2 agonist: activates human EPAC2 exchange factor | EPAC2 activation, biochemical qHTS; response scale: 100% = 6.5 mM cAMP response | AID 720711 | Q8WZA2 | Potency, µM (highest dose often 154 µM), without a hit: at the top dose activation, actives largely listed as activators | 0.079% of 360,000 active; also: potency is read from the fitted curve at half-maximal effect; nearly all actives have a fitted effect of over 50% in size
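Guanine nucleotide exchange by EPAC2 is measured as reduced fluorescence of BODIPY-GDP once it is released from 250 nM Rap1B. Plates are read kinetically for 30 min at room temperature; results are scaled to 6.5 mM cAMP.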
* hit, by the source's call; [ ] = remark or other dose. Unless noted, calls follow the shape of the dose curve; as a rule, active = well fitted curve in the direction sought with a large enough effect; inconclusive = small, poorly fitted or top-dose-only effect, or another doubt; inactive = no such curve, though single readings can be large; an effect the other way counts as inactive or inconclusive.

`CCC(=O)Nc1cc(C)ccc1NC(=O)c1cccs1` gave LDHA block -31.2*.
COc1ccc(-c2c(C)c3ccc(OC(=O)c4ccco4)cc3oc2=O)cc1OC was read as LDHA block 3.3.
Screening O=C1C=CC(c2ccccc2)(c2ccccc2)CC1 returned USP1-UAF1 inh -7.9%, EPAC1 antag 4.1%, LDHA block -3.7, EPAC1 agonist 1.3%, EPAC2 antagonist 44.7µM* and EPAC2 agonist 11.6%.
CCOC(=O)/C(C(=O)Nc1ccccc1Cl)=C1/NC(C)(C)Cc2ccccc21 was read as USP1-UAF1 inh -15.7%, EPAC1 antag 2.1%, LDHA block -1.3, EPAC1 agonist 3.6%, EPAC2 antagonist -1.8% and EPAC2 agonist 6.7%.
Screening CCC(=O)N1CCc2cc(OC)c(OC)cc2C1COc1ccc(F)cc1 (stereo unspecified) returned USP1-UAF1 inh -8.2%, EPAC1 antag 7.8%, LDHA block -5.6, EPAC1 agonist 5.9%, EPAC2 antagonist 14.1µM* and EPAC2 agonist 10.5%.
For CSc1nc(N(C)CCO)c2sc3nc(-c4ccco4)c4c(c3c2n1)CCC4 the results were USP1-UAF1 inh inconclusive, EPAC1 antag 44.7µM*, LDHA block 7.8, EPAC1 agonist -2.6%, EPAC2 antagonist -14.4% and EPAC2 agonist 24.8%.
Screening Oc1ccc(NCc2ccc(OCc3ccccc3)cc2)cc1 returned USP1-UAF1 inh 3.16µM*, EPAC1 antag inconclusive, LDHA block 8.5, EPAC1 agonist 9.4%, EPAC2 antagonist -16.5% and EPAC2 agonist 20.1%.
Cc1nc2c3ccccc3nn2c(C)c1CCC(=O)Nc1ccc(C#N)cc1 was read as LDHA block 8.3.
`O=c1[nH]c(=O)n(Cc2ccccc2)c2nc(-c3ccc(F)cc3)n(CC3CCCO3)c12` (stereo unspecified) gave LDHA block 5.7.
For Cc1cccc(C(=O)NCCC(=O)NCCC(C)C)c1 the results were LDHA block 10.4.
Screening Nc1ccc2c(c1)C(=O)C(=O)c1ccccc1-2 returned USP1-UAF1 inh 1.26µM*, EPAC1 antag inconclusive, LDHA block 32.3, EPAC1 agonist -8.8%, EPAC2 antagonist 8.91µM* and EPAC2 agonist -12.2%.
CCN1CCc2c(sc(NC(=O)Nc3ccc(Cl)c(Cl)c3)c2C(N)=O)C1 was read as USP1-UAF1 inh inconclusive, EPAC1 antag inconclusive, LDHA block 7.1, EPAC1 agonist 100µM*, EPAC2 antagonist inconclusive and EPAC2 agonist 100µM*.
`O=C(Nc1cc([N+](=O)[O-])ccc1O)c1cccc(NC(=O)c2ccco2)c1` gave USP1-UAF1 inh -11.4%, EPAC1 antag -10.5%, LDHA block -45.4*, EPAC1 agonist -9.5%, EPAC2 antagonist -1.9% and EPAC2 agonist -2.1%.
`O=C(NCc1ccncc1)c1cc(-c2ccccn2)nc2cc(F)ccc12` gave LDHA block -15.0.
`CN(C)CCNC(C(=O)Nc1cccc(C(F)(F)F)c1)c1ccccc1` (stereo unspecified) gave USP1-UAF1 inh -25.1%, EPAC1 antag 10.0%, LDHA block -37.3*, EPAC1 agonist 11.5%, EPAC2 antagonist -0.6% and EPAC2 agonist -1.9%.
O=C(Nc1ccc(Cl)cc1C(=O)O)c1ccc2c(c1)C(=O)N(Cc1ccco1)C2=O was read as USP1-UAF1 inh -12.6%, EPAC1 antag 79.4µM*, LDHA block -9.0, EPAC1 agonist 3.6%, EPAC2 antagonist inconclusive and EPAC2 agonist 0.9%.
Screening OCC[n+]1ccc(/C=C/c2c[nH]c3ccccc23)cc1 returned USP1-UAF1 inh 28.2µM*, EPAC1 antag 29.3%, LDHA block 23.2, EPAC1 agonist inconclusive, EPAC2 antagonist 67.3% and EPAC2 agonist inconclusive.
CCc1ccc2c(CN(C)CC(=O)N(C)C)cc(=O)oc2c1 was read as LDHA block 4.7.
`Cc1csc(=O)n1CC(=O)OCC(=O)Nc1cc([N+](=O)[O-])ccc1Cl` gave USP1-UAF1 inh -3.3%, EPAC1 antag 11.4%, LDHA block -13.1, EPAC1 agonist 3.3%, EPAC2 antagonist -4.9% and EPAC2 agonist 11.3%.
For Cc1ccc(NC(=O)COC(=O)Cn2c(C)csc2=O)c([N+](=O)[O-])c1 the results were USP1-UAF1 inh -20.5%, EPAC1 antag -2.9%, LDHA block -3.0, EPAC1 agonist 100µM*, EPAC2 antagonist 12.2% and EPAC2 agonist 6.8%.
`Cc1ccc(S(=O)(=O)N=Nc2c(O)[nH]c3ccccc23)cc1C` gave USP1-UAF1 inh -4.4%, EPAC1 antag -0.2%, LDHA block -36.1*, EPAC1 agonist 4.6%, EPAC2 antagonist -2.2% and EPAC2 agonist 4.2%.
For Cc1ccc(C2=NC(=O)/C(=C/c3cc(O)c(O)c(Br)c3)S2)cc1 the results were USP1-UAF1 inh -15.8%, EPAC1 antag 10µM*, LDHA block 16.6, EPAC1 agonist 2.5%, EPAC2 antagonist -21.7% and EPAC2 agonist -1.1%.
For Cc1cc(-c2ccc(S(=O)(=O)N3CCN(c4ccccc4F)CC3)s2)on1 the results were USP1-UAF1 inh -16.5%, EPAC1 antag -28.6%, LDHA block -5.6, EPAC1 agonist -0.1%, EPAC2 antagonist -4.1% and EPAC2 agonist -1.8%.
`COCCN=c1scc(-c2ccco2)n1/N=C/c1ccc(O)c(O)c1O` gave USP1-UAF1 inh inconclusive, EPAC1 antag 17.8µM*, LDHA block 31.4, EPAC1 agonist 5.3%, EPAC2 antagonist 12.0% and EPAC2 agonist -2.5%.
`O=C1N/C(=N\S(=O)(=O)Cc2ccccc2)S/C1=C/c1cc([N+](=O)[O-])ccc1O` gave USP1-UAF1 inh inconclusive, EPAC1 antag inconclusive, LDHA block -37.2*, EPAC1 agonist -3.1%, EPAC2 antagonist -7.9% and EPAC2 agonist 1.3%.
Screening CC(=O)C1=C(C)OC2(O)c3ccccc3C(=O)C12O (stereo unspecified) returned USP1-UAF1 inh 8.91µM*, EPAC1 antag 79.4µM*, LDHA block 2.8, EPAC1 agonist 3.6%, EPAC2 antagonist -24.5% and EPAC2 agonist 20.8%.
`N#C/C(=C\c1ccc(O)cc1)C(=O)NCc1ccccc1` gave USP1-UAF1 inh -14.3%, EPAC1 antag -10.3%, LDHA block -9.2, EPAC1 agonist -0.9%, EPAC2 antagonist -2.8% and EPAC2 agonist 8.0%.
Screening OCCNc1c2ccccc2nc2c(F)c(F)c(F)c(F)c12 returned USP1-UAF1 inh -2.0%, EPAC1 antag -20.1%, LDHA block 2.4, EPAC1 agonist 0.9%, EPAC2 antagonist 1.9% and EPAC2 agonist 4.4%.
For COc1ccc(N(C)C(=O)Nc2ccc3nsnc3c2)cc1 the results were USP1-UAF1 inh -18.2%, EPAC1 antag -7.9%, LDHA block 29.9, EPAC1 agonist -14.8%, EPAC2 antagonist 2.1% and EPAC2 agonist -1.6%.
Screening NS(=O)(=O)c1cc(C(=O)NC2CCSc3ccccc32)ccc1Cl (stereo unspecified) returned USP1-UAF1 inh inconclusive, EPAC1 antag 28.2µM*, LDHA block -66.3*, EPAC1 agonist -10.7%, EPAC2 antagonist 35.5µM* and EPAC2 agonist -5.0%.
